# Data taken from the supplement of paper PMC6555819.
# Columns and labels:
# Assay in all cases: PBM binding z-score (relative to random genomic background probes); higher = stronger binding; sequences stand for … in GC…GCGATTGACAGCGTAGAATGAAGG
# [1] = test system: PPARg:RXRa DBDmut IVT, anti-RXR (DBD mutation: RXRa K156A/R161A, NR concentration 270 nM, RXRa partner concentration 90 nM)
# Procedure, shortened: (§1)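 Random background probes are the reference for binding z-scores. These scores derive from regression-normalized fluorescence on custom Agilent 4×180K protein-binding microarrays incubated 1 h with ligand-free nuclear receptor dimers. Binding was detected with antibodies against each partner (one per run).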
# [2] = test system: PPARg:RXRa IVT, anti-PPARg (NR concentration 270 nM, RXRa partner concentration 90 nM)
# Procedure, shortened: as §1
# [3] = test system: PPARg DBDmut:RXRa IVT, anti-PPARg (DBD mutation: PPARg1 K132A/R137A, NR concentration 270 nM, RXRa partner concentration 90 nM)
# Procedure, shortened: as §1
# [4] = test system: PPARg DBDmut IVT, anti-PPARg (DBD mutation: PPARg1 K132A/R137A, NR concentration 270 nM)
# Procedure, shortened: as §1
# [5] = test system: PPARg homodimer (NR concentration 180 nM)
# Procedure, shortened: as §1
# [6] = test system: PXR:RXRa (NR concentration 270 nM, RXRa partner concentration 90 nM)
# Procedure, shortened: as §1
# [7] = test system: PXR homodimer (NR concentration 270 nM)
# Procedure, shortened: as §1
# [8] = test system: RARa:RXR (NR concentration 270 nM, RXRa partner concentration 90 nM)
# Procedure, shortened: as §1
# [9] = test system: RARa homodimer (NR concentration 270 nM)
# Procedure, shortened: as §1
# [10] = test system: RARb:RXRa (NR concentration 270 nM, RXRa partner concentration 90 nM)
# Procedure, shortened: as §1
# [11] = test system: RARb homodimer (NR concentration 270 nM)
# Procedure, shortened: as §1
# [12] = test system: RARg:RXRa (NR concentration 270 nM, RXRa partner concentration 90 nM)
# Procedure, shortened: as §1
# [13] = test system: RARg homodimer (NR concentration 270 nM)
# Procedure, shortened: as §1
# [14] = test system: RXRa DBDmut IVT, anti-RXR (DBD mutation: RXRa K156A/R161A, NR concentration 90 nM)
# Procedure, shortened: as §1
# [15] = test system: RXRa homodimer (NR concentration 180 nM)
# Procedure, shortened: as §1
# [16] = test system: THRa:RXRa (NR concentration 90 nM, RXRa partner concentration 90 nM)
# Procedure, shortened: as §1
# [17] = test system: THRa homodimer (NR concentration 90 nM)
# Procedure, shortened: as §1
# [18] = test system: VDR homodimer (NR concentration 270 nM)
# Procedure, shortened: as §1
Sequence,PBM binding z-score [1],PBM binding z-score [2],PBM binding z-score [3],PBM binding z-score [4],PBM binding z-score [5],PBM binding z-score [6],PBM binding z-score [7],PBM binding z-score [8],PBM binding z-score [9],PBM binding z-score [10],PBM binding z-score [11],PBM binding z-score [12],PBM binding z-score [13],PBM binding z-score [14],PBM binding z-score [15],PBM binding z-score [16],PBM binding z-score [17],PBM binding z-score [18]
ATCTCTAGTTAACCAAGTTCAGTGAATGCCGAAC,-0.131,0.461,0.59,1.22,1,2.1,3,0.723,1.21,0.932,1.4,0.578,0.612,0.814,0.549,1.19,0.332,3.16
TCGAGTAGCTTAGGGGCATTCAGAATGGCGTCGA,0.336,-0.404,-0.673,-0.923,-0.986,0.0972,-0.797,0.217,-1.45,0.238,0.0653,-0.284,-0.446,0.27,0.216,0.657,-0.487,0.282
CCGACTGGGGCAAAGGTGACCATACTCAGTACGA,5.54,5.24,0.207,-0.959,1.34,0.701,-0.655,1.65,-0.317,1.62,1.44,1.9,1.13,-0.244,2.04,0.896,-0.0809,-0.471
CCTAGTTGCTCAGGAGGTCACACACCGGATATGA,0.887,2.47,0.559,1.01,3.26,4.39,1.59,4.49,2.6,3.64,4.04,4.26,3.65,1.26,4.71,3.75,2.69,2.65
TCTTGTAGATCAATCAGGTTAAGAAAGCCTGAGT,1.98,0.808,1.29,0.885,-0.302,0.413,-0.0985,0.669,-0.252,0.281,0.194,0.0482,-0.074,0.724,0.241,1.02,0.308,0.0655
AGAACGAGGGCACACTGAGTTGATAGCAGAGTAG,3.87,3.8,0.337,0.314,0.871,1.29,0.305,0.924,0.142,2.16,1.02,1.64,1.91,2.1,1.24,1.72,0.167,1.78
ACTAGCAGGCCACGTTTGGGTCACTCAAACAAAG,1.75,1.88,-0.646,-0.408,0.639,0.56,-0.664,1.3,-0.197,1.58,1.91,2.05,1.58,-0.109,0.813,2.64,1.28,-0.0731
AGAACGATGGCAATGAGTTGATAGCACGGGTGGC,-0.597,-0.751,0.0197,-0.258,-0.596,-0.563,-0.0123,-0.325,-0.149,-0.604,-1.04,-0.249,0.108,-0.297,0.0313,-0.986,-0.999,-0.0604
CAAACTAGGTCAAAGTTCAAAGTCGAGCCAACCA,8.26,8.92,2.7,3.37,3.22,6.38,5.12,7.88,1.43,5.27,4.52,7.71,6.23,3.95,8.77,4.23,1.21,4.43
AGAACCAGGGCACGCTGAGTTGATAGCAGAGTAG,4.22,3.95,0.0191,-0.605,-0.0465,0.357,-0.341,0.14,-0.234,1.34,0.548,0.797,1.19,-0.0403,0.657,0.883,-0.00671,0.466
TGAATGAGGTTACAAGATCAGGGAACGTTGCAAA,1.92,3.07,0.903,1,0.112,0.754,-0.231,1.68,0.0919,1.73,0.458,1.79,1.52,0.127,2.26,2.2,0.329,0.106
TCATATAGGTAAAAAGTGAAAGTCGGTGTGGTAA,4.48,2.54,1,0.168,0.986,0.581,0.658,0.666,0.947,0.366,0.0434,0.226,-0.0939,2.01,0.563,-0.0757,-0.132,0.435
CCTACTGGGCCATCCGGTCATTGATATCAACGTT,3.87,4.21,-0.352,-0.431,0.811,-0.0327,-0.0108,0.187,-0.315,1.42,1.9,0.787,1.34,-0.598,0.106,0.75,0.677,0.0499
TCATATAGGTAAAAGGTGTAAGTCGGTGTGGTAA,4.99,3.58,1.13,0.898,1.04,0.588,0.592,0.719,0.894,0.49,0.36,0.32,0.0311,1.55,0.644,0.0897,-0.167,0.313
CGTACTGGGCCAAGGTCATTGATCAGTCAAAGCA,4.15,4.66,-0.787,-0.351,1.31,3.51,1.34,3.71,-0.0917,3.35,3.36,3.89,3.26,1.57,3.05,3.42,2.56,3.55
